# Test results as given in PubChem BioAssay (EPA / NIEHS).
# Results filed as inconclusive are left out. Calls of active or inactive are those of the source. The calls were made as follows, unless noted: active = hit-call score of the fitted dose curve at least 0.9, where 1 is the maximum; inactive = score below 0.9.
# Key:
# [1] = ACEA_ER_80hr: ACEA Biosciences xCELLigence Real-Time Cell Analysis on Estrogen Receptor Agonism for Proliferation (AID 2282667; active = hit-call score of the fitted dose curve at least 0.9, where 1 is the maximum); conditions: T47D proliferation, impedance (xCELLigence), 80 h
# Summary of the method: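 Estrogen-driven proliferation is captured as electrode impedance in T47D cells 80 h after compound addition. Test articles ran at 8 concentrations, 1:4 dilutions from 100 uM final, in two replicate plates.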
# [2] = APR_HepG2_CellCycleArrest_24hr: Apredica 24-hour HepG2 Assay for Cell Cycle Arrest (AID 2282905); conditions: imaging, actives raise or lower the signal;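 also: cell cycle arrest scored as ratio of 2N to 4N nuclear DNA content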
# Summary of the method: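 Compounds at 0.39–200 uM (0.5% DMSO) for 24 h, then fixed and Hoechst 33342 stained. Cell-cycle analysis of nuclear DNA content by high-content imaging, fitted bidirectionally versus DMSO.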
# [3] = APR_HepG2_NuclearSize_24hr: Apredica 24-hour HepG2 Assay for Nuclear Size (AID 2282907); conditions: high-content imaging, actives raise or lower the signal
# Summary of the method: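 HepG2 cells exposed 24 h to compounds at 0.39–200 uM (0.5% DMSO), fixed, Hoechst 33342 stained and imaged at 20x; nuclear diameter measured by automated image analysis, fitted bidirectionally against DMSO controls.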
# [4] = APR_HepG2_CellLoss_24hr: Apredica 24-hour HepG2 Assay for Cell Loss (AID 2282908); conditions: high-content imaging;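 as to AC50: fit in both directions so a hit may be cell loss or gain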
# Summary of the method: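 HepG2 cells exposed 24 hr to 0.39–200 uM compound in duplicate at 0.5% v/v final DMSO. Cells fixed in 3.7% formaldehyde and Hoechst 33342-stained. Cell number came from nuclear imaging at 20x. Bidirectional fit versus DMSO.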
# [5] = APR_HepG2_MicrotubuleCSK_24hr: Apredica 24-hour HepG2 Assay for Microtubule CSK Stabilty (AID 2282909); conditions: HepG2 microtubule cytoskeleton imaging, actives raise or lower the signal
# Summary of the method: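 HepG2 cells were treated 24 hr with compound at 0.39–200 uM in duplicate (0.5% DMSO final), then fixed and permeabilized. Alpha-tubulin immunofluorescence was imaged by high-content microscopy, with bidirectional fitting against DMSO and taxol as positive control.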
# [6] = APR_HepG2_MitoticArrest_24hr: Apredica 24-hour HepG2 Assay for Mitotic Arrest (AID 2282910); conditions: high-content imaging, actives raise or lower the signal
# Summary of the method: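 HepG2 cells, 24 h exposure at 0.39-200 uM (10 concentrations, duplicate, 0.5% DMSO). Fixed, stained for phospho-histone H3 with Hoechst; imaged by high-content microscopy, bidirectional fit versus DMSO.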
# [7] = APR_HepG2_MitoMembPot_24hr: Apredica 24-hour HepG2 Assay for Mitochondrial Membrane Potential (AID 2282911); conditions: imaging, actives raise or lower the signal
# Summary of the method: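 Mitochondrial dye uptake (MitoTracker Red CMXRos, 250 nM, 30 min pre-fixation) in HepG2 after 24 hr compound exposure, 0.39–200 uM; ArrayScan images at 20x, activity fitted in both directions relative to DMSO.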
# [8] = APR_HepG2_MitoMass_24hr: Apredica 24-hour HepG2 Assay for Mitochondrial Mass (AID 2282912); conditions: high-content imaging, actives raise or lower the signal
# Summary of the method: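 HepG2 cells exposed 24 hr to 0.39–200 uM compound, 0.5% v/v DMSO, in duplicate. Stained before fixation with 250 nM MitoTracker Red CMXRos for 30 min, then imaged at 20x with Hoechst nuclei. Fitted in both directions against DMSO.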
# [9] = APR_HepG2_p53Act_24hr: Apredica 24-hour HepG2 Assay for p53 Activation (AID 2282913); conditions: high-content imaging, actives raise or lower the signal;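 also: p53 protein immunofluorescence averaged per cell in HepG2 with Hoechst nuclei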
# Summary of the method: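 Following 24 hr dosing of HepG2 at 0.39–200 uM, the cells undergo formaldehyde fixation, Triton permeabilization and multiplexed antibody labeling that includes p53 (Cy5). Signal from the imaging is referenced to DMSO solvent controls.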
# [10] = APR_HepG2_CellCycleArrest_72hr: Apredica 72-hour HepG2 Assay for Cell Cycle Arrest (AID 2282914); conditions: high-content imaging, actives raise or lower the signal
# Summary of the method: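 Using multiplexed high-content imaging, HepG2 nuclei stained with Hoechst 33342 (2 ug/mL) were analysed for DNA content after fixation and permeabilization. Treatment lasted 72 hr across 0.39–200 uM in duplicate with final DMSO 0.5% v/v; DMSO served as negative control.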
# [11] = APR_HepG2_CellLoss_72hr: Apredica 72-hour HepG2 Assay for Cell Loss (AID 2282915); conditions: high-content imaging
# Summary of the method: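 HepG2 cells exposed 72 h to compound at 0.39–200 uM (10 concentrations, duplicate) in 0.5% DMSO. Fixed with 3.7% formaldehyde and Hoechst 33342-stained. Imaged at 20x; nuclear count gives cell number, fitted bidirectionally versus DMSO.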
# [12] = APR_HepG2_P-H2AX_72hr: Apredica 72-hour HepG2 Assay for H2AX Phosphorylation (AID 2282916); conditions: imaging, actives raise or lower the signal;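 also: phospho-histone H2A.x immunostain intensity per cell marking DNA damage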
# Summary of the method: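 HepG2 cells treated 72 h at 0.39–200 uM, 0.5% DMSO final, duplicates. Formaldehyde-fixed, Triton-permeabilised, immunostained for phospho-H2A.x with Hoechst; fluorescence imaged at 20x, bidirectional fit versus DMSO.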
# [13] = APR_HepG2_MitoMembPot_72hr: Apredica 72-hour HepG2 Assay for Mitochondrial Membrane Potential (AID 2282917); conditions: imaging, actives raise or lower the signal
# Summary of the method: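 HepG2 cells dosed 72 hr with compound at 0.39–200 uM in duplicate, 0.5% v/v DMSO final. Mitochondria stained with 250 nM MitoTracker Red CMXRos for 30 min before formaldehyde fixation, imaged by high-content fluorescence; bidirectional fit versus DMSO.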
# [14] = APR_HepG2_MitoticArrest_72hr: Apredica 72-hour HepG2 Assay for Mitotic Arrest (AID 2282918); conditions: high-content imaging, actives raise or lower the signal
# Summary of the method: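 Using high-content imaging of fixed HepG2 cells, phospho-histone H3 signal was measured following a 72 hr incubation with ten-point compound dilutions up to 200 uM. DMSO served as the negative control and baseline for bidirectional curve fitting.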
# [15] = APR_HepG2_MicrotubuleCSK_72hr: Apredica 72-hour HepG2 Assay for Microtubule CSK Stabilty (AID 2282919); conditions: HepG2 microtubule cytoskeleton, high-content imaging, actives raise or lower the signal
# Summary of the method: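 HepG2 cells were exposed 72 hr to compound at 0.39–200 uM in duplicate (0.5% DMSO final), then fixed and permeabilized. Alpha-tubulin immunofluorescence was imaged by high-content microscopy, with bidirectional fitting against DMSO and taxol as positive control.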
# [16] = APR_HepG2_P-H2AX_24hr: Apredica 24-hour HepG2 Assay for H2AX Phosphorylation (AID 2282920); conditions: high-content imaging, actives raise or lower the signal
# Summary of the method: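 Human HepG2 liver cells, treated 24 hr with test chemicals (0.39–200 uM, final DMSO 0.5% v/v), are fixed and co-stained for phospho-H2A.x and c-Jun with Hoechst. Imaged intensity is fitted in both directions against DMSO controls.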
# [17] = APR_HepG2_StressKinase_24hr: Apredica 24-hour HepG2 Assay for Stress Kinase (AID 2282922); conditions: HepG2 stress kinase (phospho-c-Jun) imaging, actives raise or lower the signal
# Summary of the method: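 HepG2 cells exposed 24 h to 0.39–200 uM compound in duplicate (0.5% v/v DMSO final). Cells fixed in 3.7% formaldehyde, permeabilized and immunostained for phospho-c-Jun; read by high-content fluorescence imaging, fitted bidirectionally against DMSO.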
# [18] = APR_HepG2_p53Act_72hr: Apredica 72-hour HepG2 Assay for p53 Activation (AID 2282923); conditions: high-content imaging, actives raise or lower the signal;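 also: average cellular p53 protein immunofluorescence intensity in HepG2 cells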
# Summary of the method: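 HepG2 cells exposed 72 h to 0.39–200 uM in 0.5% DMSO, duplicates. Fixed, permeabilized cells immunostained for p53 (Cy5) with Hoechst; imaged at 20x, fluorescence analyzed bidirectionally against DMSO.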
# [19] = APR_HepG2_MitoMass_72hr: Apredica 72-hour HepG2 Assay for Mitochondrial Mass (AID 2282924); conditions: high-content imaging, actives raise or lower the signal;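 also: MitoTracker Red CMXRos stain intensity per cell imaged as mitochondrial mass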
# Summary of the method: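 HepG2 cells dosed 72 hr at 0.39–200 uM (0.5% DMSO), in duplicate. MitoTracker Red CMXRos 250 nM loaded 30 min before formaldehyde fixation; high-content fluorescence imaging, bidirectional fit versus DMSO.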
# [20] = APR_HepG2_StressKinase_72hr: Apredica 72-hour HepG2 Assay for Stress Kinase (AID 2282921); conditions: HepG2 stress kinase (phospho-c-Jun) imaging, actives raise or lower the signal
# Summary of the method: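 HepG2 cells treated 72 hr with 0.39–200 uM compound, 0.5% v/v DMSO, duplicate wells. After formaldehyde fixation and Triton permeabilization, stained with anti-phospho-c-Jun (1:500) and Cy3 secondary, imaged at 20x. Fitted in both directions against DMSO.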
smiles,measurement,setting,value
Cn1c(=O)c2[nH]cnc2n(C)c1=O,outcome,[1],inactive
same,outcome,[2],inactive
same,outcome,[3],inactive
same,outcome,[4],inactive
same,outcome,[5],inactive
same,outcome,[6],inactive
same,outcome,[7],inactive
same,outcome,[8],inactive
same,outcome,[9],inactive
same,outcome,[10],inactive
same,outcome,[11],inactive
same,outcome,[12],inactive
same,outcome,[13],inactive
same,outcome,[14],inactive
same,outcome,[15],inactive
same,outcome,[16],inactive
same,outcome,[17],inactive
same,outcome,[18],inactive
same,outcome,[19],inactive
OCCNCCO,outcome,[1],inactive
same,outcome,[2],inactive
same,outcome,[3],inactive
same,outcome,[4],inactive
same,outcome,[5],inactive
same,outcome,[6],inactive
same,outcome,[7],inactive
same,outcome,[8],inactive
same,outcome,[10],inactive
same,outcome,[11],inactive
same,outcome,[12],inactive
same,outcome,[13],inactive
same,outcome,[14],inactive
same,outcome,[15],inactive
same,outcome,[16],inactive
same,outcome,[20],inactive
same,outcome,[17],inactive
same,outcome,[19],inactive
c1ccc2cc3ccccc3cc2c1,outcome,[1],inactive
same,AC50,[2],106 µM (active)
same,outcome,[3],inactive
same,AC50,[4],100 µM (active)
same,outcome,[5],inactive
same,outcome,[6],inactive
same,outcome,[7],inactive
same,outcome,[8],inactive
same,outcome,[9],inactive
same,AC50,[10],110 µM (active)
same,AC50,[11],139 µM (active)
same,AC50,[12],112 µM (active)
same,AC50,[16],107 µM (active)
same,outcome,[20],inactive
same,outcome,[17],inactive
same,outcome,[18],inactive
CCCCC(CC)C(=O)OCCOCCOCCOC(=O)C(CC)CCCC (stereo not drawn),outcome,[1],inactive
same,outcome,[2],inactive
same,outcome,[3],inactive
same,outcome,[4],inactive
same,outcome,[5],inactive
same,outcome,[6],inactive
same,outcome,[7],inactive
same,outcome,[8],inactive
same,outcome,[9],inactive
same,AC50,[10],79.2 µM (active)
same,AC50,[11],89.8 µM (active)
same,outcome,[12],inactive
same,outcome,[13],inactive
same,AC50,[14],91.2 µM (active)
same,outcome,[15],inactive
same,outcome,[16],inactive
same,outcome,[17],inactive
same,outcome,[18],inactive
same,outcome,[19],inactive
Cc1ccc(S(=O)(=O)NC(=O)NN2CCCCCC2)cc1,outcome,[1],inactive
same,outcome,[2],inactive
same,outcome,[3],inactive
same,outcome,[4],inactive
same,outcome,[5],inactive
same,outcome,[6],inactive
same,outcome,[7],inactive
same,outcome,[8],inactive
same,outcome,[10],inactive
same,outcome,[11],inactive
same,outcome,[12],inactive
same,outcome,[13],inactive
same,outcome,[14],inactive
same,outcome,[15],inactive
same,outcome,[16],inactive
same,outcome,[20],inactive
same,outcome,[17],inactive
same,outcome,[19],inactive
CCCCCCOC(=O)CC(CC(=O)OCCCCCC)(OC(=O)CCC)C(=O)OCCCCCC,AC50,[1],50 µM (active)
same,outcome,[2],inactive
same,outcome,[3],inactive
same,outcome,[4],inactive
same,outcome,[5],inactive
same,outcome,[6],inactive
same,outcome,[7],inactive
same,outcome,[8],inactive
same,outcome,[10],inactive
same,outcome,[11],inactive
same,outcome,[12],inactive
same,outcome,[13],inactive
same,outcome,[14],inactive
same,outcome,[15],inactive
same,outcome,[16],inactive
same,outcome,[20],inactive
same,outcome,[17],inactive
same,outcome,[19],inactive
